# DT40 TDP1 no CPT – qHTS for Inhibitors of human tyrosyl-DNA phosphodiesterase 1 (TDP1): qHTS in cells in absence of CPT; Potency, µM (highest dose often 46.2 µM), usual class: inhibitors; DT40 Tdp1-/- hTDP1 cells, no CPT, ATP luminescence, 48 h; actives 15% (n = 420,000); further: nearly all actives have a fitted effect of over 55% in size
#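 No-CPT arm: Tdp1-/-;hTDP1 DT40 cells (400/well) plus compounds, incubated ≥48 hr at 37 °C. Readout CellTiter-Glo luminescence.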
# ASM inhibitor – Inhibitors of Secretory Acid Sphingomyelinase (S-ASM): qHTS | placental ASM, HMU-PC fluorogenic substrate, 60 min | Potency, µM (doses to about 57.5 µM), usual class: inhibitors | actives 0.006% (n = 340,000) | AID 504937, 2011
# Target sequence (P17405 47-631 limits assumed): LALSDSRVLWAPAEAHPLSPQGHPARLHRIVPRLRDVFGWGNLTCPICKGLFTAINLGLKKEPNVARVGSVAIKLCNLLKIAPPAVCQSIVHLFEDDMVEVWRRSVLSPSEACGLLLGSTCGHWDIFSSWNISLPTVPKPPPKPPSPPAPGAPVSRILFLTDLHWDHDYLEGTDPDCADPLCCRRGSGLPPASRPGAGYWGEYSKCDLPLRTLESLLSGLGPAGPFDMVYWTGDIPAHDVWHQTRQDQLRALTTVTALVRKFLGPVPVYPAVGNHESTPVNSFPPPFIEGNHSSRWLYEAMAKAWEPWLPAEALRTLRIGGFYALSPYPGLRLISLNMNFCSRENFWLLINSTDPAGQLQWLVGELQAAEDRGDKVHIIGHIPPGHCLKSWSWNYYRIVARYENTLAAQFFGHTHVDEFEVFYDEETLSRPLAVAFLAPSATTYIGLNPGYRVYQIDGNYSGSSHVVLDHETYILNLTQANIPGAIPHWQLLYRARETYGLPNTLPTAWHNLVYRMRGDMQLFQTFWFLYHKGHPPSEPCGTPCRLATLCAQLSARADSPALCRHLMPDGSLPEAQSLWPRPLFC
#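 Fluorescence read-out (Ex 386 nm, Em 447 nm) after stopping the reaction at pH 10. Enzyme: ASM from human placenta; substrate HMU-PC0, 9 uM final; 60 min, 37 °C. Compound preincubation 10 min, ambient temperature.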
# HepG2 tox – qHTS for Inhibitors of TGF-b: Cytotox Counterscreen; HepG2 CAGA-GFP viability, ATP luminescence, 18 h; Potency, µM (doses to about 46.1 µM), most hits filed as cytotoxic; actives 0.76% (n = 410,000)
#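 HepG2 CAGA-GFP cells (1000/well, DMEM with 1% FBS) received compound, then TGF-beta at 500 pg/mL final, and were incubated 18 hours at 37 degrees C. Viability was read by CellTiter-Glo luminescence. Media-only wells were set as complete cell-killing and DMSO as no toxicity.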
# TGFb inhibitor – qHTS for Inhibitors of TGF-b. HepG2 CAGA-GFP TGF-b/SMAD3 reporter, GFP fluorescence, 18 h; TGF-beta stimulated, 500 pg/mL final. Potency, µM (titrated, usually from 46.1 µM), hits mostly inhibitors. actives 1.2% (n = 410,000). AID 588855, 2011; further: nearly all actives have a fitted effect of over 65% in size
#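 HEPG2 CAGA-GFP, 1000 cells/well; 2 h settle, 37 C; cpd via pin tool; TGF-b 500 pg/mL final; 18 h, 37 C; GFP imaging ex488/em500-530; %Activity normalised to -TGF-b and +DMSO controls; CRC fit, curve class.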
# IL1B secr inh – qHTS for Inhibitors of Inflammasome Signaling: IL-1-beta AlphaLISA Primary Screen | THP-1 LPS/ATP IL-1B secretion, AlphaLISA, 16 h; hits give low values | activity change, % at 57.5 µM | actives 4.7% (n = 360,000) | AID 743279, 2014; in the data active means activity change below about -50%; inconclusive means mostly about -30% to -49%
#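 THP-1 cells pretreated 1 hr with compounds (up to 57.5 uM final), then stimulated with LPS (250 ng/mL final) plus ATP (1.25 mM final); secreted IL-1B measured by AlphaLISA after 16 hr, decreased signal indicating inhibition.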
# TDP1 cell CPT – qHTS for Inhibitors of human tyrosyl-DNA phosphodiesterase 1 (TDP1): qHTS in cells in presence of CPT; chicken DT40 Tdp1-/-;hTDP1 cells + 20 nM CPT, ATP luminescence, 48 h; Potency, µM (doses to about 46.2 µM), most hits filed as inhibitors; actives 12% (n = 420,000); further: nearly all actives have a fitted effect of over 55% in size
#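 Cell growth measured by CellTiter-Glo luminescence after a minimum 48 h, 37 C compound exposure with 20 nM CPT in Tdp1-knockout DT40 cells stably expressing hTDP1, seeded 400/well; qHTS titration format.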
# Numbers stand for hits; 0 = inactive; ? = inconclusive; - = not tested or not shown; ! = not active in a repeat; [ ] = another dose, or the depositor's remark. Most compounds without a hit are left out; they make up all but 19% or so of the library. Unless noted, the call rests on the fitted dose curve; in most records, active means well fitted curve in the direction sought with a large enough effect; inconclusive means small, poorly fitted or top-dose-only effect, or another doubt; inactive means no such curve, though single readings can be large; an effect the other way counts as inactive or inconclusive.
SMILES,DT40 TDP1 no CPT,ASM inhibitor,HepG2 tox,TGFb inhibitor,IL1B secr inh,TDP1 cell CPT
CC[C@H](C)[C@@H](CO)NC(=O)[C@H]1O[C@@H](n2ccc(N)nc2=O)[C@H](O)[C@@H]1O,0,-,0,0,0,0
O=C(NCCN1CCC(n2c(=O)[nH]c3ccccc32)CC1)c1ccc(Cl)cc1,9.2µM,-,-,-,0,3.7µM
C[n+]1ccc(/C=C/c2ccccc2O)c2ccccc21,?,0,0,0,-56.3,?
COc1ccc(S(=O)(=O)N(CC(=O)NCc2ccccc2)c2ccc(C)cc2)cc1OC,6.5µM,-,0,?,-,?
Cc1ccc(NC(=O)CNC(=O)CC23CC4CC(CC(C4)C2)C3)c(O)c1,0,0,0,0,-52.3,0
CCOC(=O)c1cnc2c(Cl)c(Cl)ccc2c1N1CCN(C)CC1,0,0,0,0,-50.1,0
O=C1CC(NS(=O)(=O)c2cc(F)ccc2F)CN1c1ccc2c(c1)OCCO2 (configuration not stated),0,0,0,0,0,0
CC(/C=N\NC(=O)c1ccc2c(c1)OCO2)c1ccccc1 (configuration not stated),0,0,0,0,0,0
Cc1ccnc2c([N+](=O)[O-])cccc12,?,-,0,0,-,22µM
CSc1ccc(CNc2ccc(Cl)cc2)cc1,0,0,0,0,-73.3,0
CN(c1ccc(OCC(=O)OCC(=O)NC2CCCC2)cc1)S(=O)(=O)c1ccc2ccccc2c1,0,0,0,0,0,0
O=C(COc1ccccc1Cl)Nc1ccc(C(=O)N2CCCCC2)cc1,?,0,0,0,0,?
Cc1c(-c2ccc(F)cc2)nc(N)c(C#N)c1-c1cccs1,0,0,0,0,0,0
COc1ccc(OC)c(-c2cc(-c3cccnc3)nc(N)c2C#N)c1,0.92µM,0,0,0,0,0.92µM
CC(C)c1c(C(=O)NCc2cccnc2)cnn1-c1nccc(-c2cccs2)n1,?,-,-,-,-,0[9.04 µM]
COC(=O)c1ccccc1C(=O)N1CC(O)CO1 (configuration not stated),0,0,0,0,0,0
CCOC(=O)C(=O)N(C)c1c(CC)nc2c(OCc3cc(Cl)cc(Cl)c3)cccn12,21µM,-,0,0,0,18µM
COc1ccc(C(=O)c2ccc(N3CCOCC3)cc2)c(OC)c1,?,0,0,0,0,?
CCC(C)[C@H](NC(=O)OC(C)(C)C)C(=O)NCC1CCC(C(=O)N[C@@H](Cc2ccccc2)C(=O)O)CC1 (some centres not stated),0,0,0,0,0,0
CSc1ncccc1C(=O)N(C)CC(=O)Nc1ccc(Cl)c(C(F)(F)F)c1,?,0,0,0,0,?
CC1CCCN(C(=O)C(Cc2ccccc2)n2cccc2)C1 (configuration not stated),0,0,0,0,0,14.6µM
O=C(Cn1c(-c2ccccc2)noc1=O)N1CCC(Cc2ccccc2)CC1,?,0,0,0,0,?
COc1ccc([N+](=O)[O-])cc1CSc1nnc(NC(C)=O)s1,0,0,0,0,0,0
COc1cccc(OCc2cc(C(=O)N3CCN(c4ccccc4O)CC3)no2)c1,13µM,0,0,0,0,16.4µM
N#Cc1ccc(OCC(=O)N(C2CCCCC2)C2CCS(=O)(=O)C2)cc1 (configuration not stated),0,0,0,0,0,0
SMILES,DT40 TDP1 no CPT,ASM inhibitor,HepG2 tox,TGFb inhibitor,IL1B secr inh,TDP1 cell CPT
CCCCN(CCCC)C(=O)CN(C)S(=O)(=O)c1ccc2c(c1)c(=O)n(C)c(=O)n2C,?,-,0,?,-,23µM
Cc1ccc(N2C(=O)CSC23C(=O)N(CC(=O)NCCc2ccccc2)c2ccccc23)cc1 (configuration not stated),0,-,0,0,-,0
O=C(CCN1C(=O)/C(=C/c2ccccc2Cl)SC1=S)N1CCCC1,6.5µM,0,0,0,-64,9.2µM
O=C1CC(c2ccccc2)CC(O)=C1C=NCc1ccccc1Cl (configuration not stated),2.3µM,0,0,0,0,2.3µM
COc1cccc(NC(=O)c2cncs2)c1,0,0,0,0,0,0
CC(=O)c1ccc(-c2ccc(C(=O)NC3CC(C)(C)NC(C)(C)C3)o2)cc1,?,0,0,0,-55.6,0
Cc1ccc2c(c1)N(C(=O)CCC(=O)N1CCN(c3ccccn3)CC1)CC(C)O2 (configuration not stated),?,0,0,0,0,?
Cc1cccc(CC(=O)NCc2nc3cccnc3n2Cc2ccc(F)cc2)c1,?,-,0,?,-,?
O=C(c1cnsn1)N1CCCC(Nc2ccc(F)c(F)c2)C1 (configuration not stated),0,0,0,0,0,0
Cc1cc([N+](=O)[O-])c(C)cc1-c1ccc(/C=N/NC(=O)c2cccnc2)o1,16µM,0,0,0,0,16µM
Cc1ccc(NC(=O)NC(=O)COc2c(F)c(F)cc(F)c2F)c(C)c1,0,0,0,0,0,0
Cc1nc(NCC(=O)c2c[nH]c3ccccc23)sc1C,?,-,0,?,-,6.3µM
CC(=O)c1ccc(NC(=O)Cn2c(=O)cc(C)c3c(C)nn(-c4cccc(F)c4)c32)cc1,0,-,0,0,-,0
Cc1cc(NC(=O)CSc2nnc(-c3cccc(Cl)c3)o2)no1,16.4µM,0,0,0,0,?
COc1ncnc2c1ncn2CCCNCC(C)c1ccccc1 (configuration not stated),0,-,0,0,0,0
CCOC(=O)c1c(-c2cc(OC)c(OC)c(OC)c2)csc1N,?,-,0,0,0,23.1µM
O=C1c2ccccc2NC(c2cccc([N+](=O)[O-])c2)N1CCc1ccccc1 (configuration not stated),?,0,0,0,-82.5,0
COc1ccc(C(=O)CC(=O)c2ccc(F)cc2)cc1,?,0,0,0,-52.6,0
CN(C)C(=O)CCc1ccc2c3c([nH]c2c1)[C@]1(CCc2ccccc2)[C@@H](C(=O)N2CCCCC2)C[C@H](CC(=O)NCc2cccc(C(F)(F)F)c2)C(=O)N1CC3,20.6µM,0,0,?,-71.0,?
CCOC(=O)c1cc(-c2ccccc2)nc2nc(N(CC)CC)sc12,?,0,0,0,-54,0
COc1ccccc1N1CCN(S(=O)(=O)c2cc(-c3cc(C)no3)ccc2C)CC1,18.4µM,-,0,0,-,20.6µM
CC(C)(C)n1ncc2c(=O)n(Cc3ccc(Cl)cc3F)cnc21,-,-,0,?,-,-
COc1cc(OC)nc(Nc2nc(C(N)Cc3ccc(C(F)(F)F)cc3)cs2)n1 (configuration not stated),?,-,10µM,?,-111,?

# From PubChem
